Results filed as inconclusive are left out. Calls of active or inactive are those of the source. Calls follow the shape of the full dose curve.
Assay: qHTS Assay for Lipid Storage Modulators (AID 1519); as to activity change, negative = inhibition: % is scaled to controls: 0 for no effect and ±100 for the full control effect
Settings: Drosophila S3 cells, BODIPY lipid droplet/cell ratio, laser cytometry, cells loaded with oleic acid
Excerpt: NIH Molecular Libraries Probe Production Centers Network [MLPCN]
NIH Chemical Genomics Center [NCGC]
Assay Submitter (PI): Beller, Mathias; Max-Planck-Institut fur Biophysikalische Chemie
NCGC Assay Overview: Storing lipids as a reservoir for energy or the anabolism of elementary metabolites is a common feature of probably all cells and is conserved from bacteria to humans. The universal cellular lipid storage organelle is the so-called lipid storage droplet (LD). Although ubiquitous, LDs share a simple structure composed of a hydrophobic core that harbors the storage lipids, which is shielded by a droplet-specific phospholipid monolayer to which proteins are attached. The current model of LD biogenesis involves an incorporation of the lipid core into the membrane leaflets of the endoplasmic reticulum (ER) followed by a subsequent budding-like maturation of a LD, which ultimately pinches off. Once released, LD volume can increase by localized lipogenesis or fusion of existing droplets. Storage lipids are re-mobilized enzymatically by lipase activity. Lipase regulation in the adipocyte is heavily studied and involves multiple components including catecholamine signaling, the LD-associated proteins Perilipin and comparative gene identification-58 (CGI-58) and at least two lipases named hormone sensitive lipase (HSL) and adipocyte triglyceride lipase (ATGL). LD regulation outside of the adipocyte is poorly understood and only few components are known. However, there is an urgent need to learn more about ectopic fat depots as mislocalized storage of lipids, for example in the liver or muscle, is an eminent health problem associated with insulin resistance or the metabolic syndrome. We developed a laser-scanning cytometer assay to enable 1,536-well screening and combined the results of the small molecules screen with an RNAi database based on lipid storage.
NCGC Assay Protocol Summary:
We dispensed 4 uL of cells at 1.25 x 10^6 cells/mL into LoBase Aurora COC 1,536-well plates (black walled, clear bottom) with a bottle-valve solenoid-based dispenser (Aurora) to obtain 5,000 cells/well. Triacsin C (Sigma-Aldrich T-4540), an inhibitor of long-chain fatty acyl CoA synthetase that blocks synthesis of triglycerides, was used as a positive control for lipid under-storage. A total of 23 nL of compound solution of different concentrations were transferred to the assay plates using a Kalypsys pin tool equipped with a 1,536-pin array containing 10-nL slotted pins (FP1S10, 0.457-mm diameter, 50.8 mm long; V&P Scientific). One microliter of oleic acid (400 uM) was added, and the plate was lidded with stainless steel rubber gasket lined lids containing pinholes. […] Fluorescence was detected by excitation of the fluorophores with a 488-nm laser on an Acumen Explorer (TTP Lab Tech). The total intensity in channel 1 (500-530 nm) reflected lipid droplet accumulation. […] The ratio of the total intensity in PMT channel 1 over total intensity of channel 3 was also calculated. Percent activity was computed relative to an internal control (100% inhibited lipid droplet deposition due to the presence of 20 uM Triacsin C), which was added to 32 wells/plate.

[1] = measured here: cell count channel max response
[2] = measured here: lipid channel max response

Row | Compound | activity change, negative = inhibition (at 25.7 µM (top of the series)) | max response [1] | max response [2] | activity change, negative = inhibition (at 57.5 µM (top of the series))
1 | CC(C)c1c(CN(C)[C@@H](C)Cc2ccccc2)n(C)n(-c2ccccc2)c1=O | -3.14% (inactive) | -13.6% | -14.7% | –
2 | C#CCN(C)[C@@H](C)Cc1ccccc1 | -2.3% (inactive) | 2.02% | -0.249% | –
3 | Clc1ccc(CO[C@@H](Cn2ccnc2)c2ccc(Cl)cc2Cl)cc1 | -6.08% (inactive) | -18.5% | -19.5% | –
4 | CC(=O)[C@@H]1CC[C@H]2[C@H]3CC[C@H]4C[C@@H](O)CC[C@]4(C)[C@@H]3C(=O)C[C@@]12C | -4.19% (inactive) | -12.1% | -15.2% | –
5 | C[C@@]12CC[C@H]3[C@@H](CC[C@@H]4C[C@H]5S[C@H]5C[C@]43C)[C@H]1CC[C@H]2O | -4.67% (inactive) | -19.3% | -23.9% | –
6 | C/C=C1\C[N@@+]2(C)CC[C@@]34C(=C(C=O)[C@H]1C[C@H]32)Nc1ccccc14 | -2.98% (inactive) | -3.08% | -5.51% | –
7 | COc1ccc2c(c1O)-c1c(OC)c(OC)cc3c1[C@H](C2)N(C)CC3 | 2.04% (inactive) | 5.35% | 2.2% | –
8 | CS(=O)(=O)N1CCC2(CCCN(Cc3ccncc3)C2)CC1 | – | 15.9% | 25.1% | 6.09% (inactive)
9 | CN1C2CC3CC1C(O3)C2O (configuration not stated) | – | -4.71% | -5.52% | 1.96% (inactive)
10 | C=C(C)C1CNC(C(=O)O)C1CC(=O)O (configuration not stated) | – | 5.93% | 13% | 6.75% (inactive)
11 | CC(C)c1cc2c(c(O)c1O)[C@]1(C(=O)O)CCCC(C)(C)C1CC2 (some centres not stated) | – | -11.1% | -4.62% | 4.21% (inactive)
12 | O=c1cccc2n1CC1CC2CN2CCCCC12 (configuration not stated) | – | 1.81% | 1.59% | 0.982% (inactive)
13 | CCC12C=CCN3CCC4(c5ccc(OC)cc5N(C)C4[C@@](O)(C(=O)OC)C1OC(C)=O)C32 (some centres not stated) | – | 13.3% | 25% | 1.88% (inactive)
14 | CCCN(CCC)C(=O)Cc1c(-c2ccc(Cl)cc2)nc2c(Cl)cc(Cl)cn12 | – | -21.2% | -20.1% | 1.58% (inactive)
